High-throughput results from PubChem BioAssay.
Lassa entry inh: blocks Lassa virus binding to or entry into cells. Potency, µM (top dose mostly 37.9 µM), for inactives: at the top dose activity change, negative = inhibition, most hits filed as inhibitors. Lassa virus pseudotype entry inhibition, cell reporter. 1.2% of 300,000 active; calls by dose curve; tested in HEK293 cells; also: potency is read from the fitted curve at half-maximal effect; nearly all actives have a fitted effect of over 50% in size
Vaccinia Venus: inhibitors of vaccinia virus (Venus reporter); Vaccinia virus Venus reporter expression, fluorescence; Potency, µM (highest dose often 36.5 µM), for inactives: at the highest dose activity change, negative = inhibition, most hits filed as inhibitors; 0.46% of 330,000 active; AID 720580; calls by dose curve; tested in A549 cells; also: potency is read from the fitted curve at half-maximal effect; nearly all actives have a fitted effect of over 30% in size
FMDV antiviral: antivirals against foot and mouth disease virus; 1.2% of 410,000 active; Potency, µM (doses to about 57.9 µM), without a hit: top-dose activity change, negative = inhibition, usual class: inhibitors; FMDV antiviral cell-based qHTS; calls by dose curve; tested in HEK293T cells; also: read-out not given here; potency is read from the fitted curve at half-maximal effect; nearly all actives have a fitted effect of over 45% in size
HCMV antiviral: blocks human cytomegalovirus replication; HFF cells, HCMV-luciferase reporter, 72 h; stronger effect = lower value; AID 1259415; activity change, negative = inhibition, % at 57.5 µM; 4.5% of 410,000 active; in the data active = activity change below about -60%; inconclusive = no clear call, values can overlap the other calls; inactive = above about -39%
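Steps: HFFs plated, 16 h 37C; compounds added; HCMV-luciferase added to MOI 1 PFU/cell; 72 h 37C; OneGlo reagent, 5 min room temperature; luminescence read, normalized to controls.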
MARV entry inh: inhibitors of Marburg virus binding or cell entry; Marburg virus pseudotyped entry inhibition, cell reporter; Potency, µM (highest dose often 37.8 µM), inactives show top-dose activity change, negative = inhibition, actives largely listed as inhibitors; 1.8% of 300,000 active; AID 540276; calls by dose curve; tested in HEK293 cells; also: potency is read from the fitted curve at half-maximal effect
Vaccinia mCherry: inhibitors of vaccinia virus infection (mCherry reporter signal). Vaccinia virus mCherry reporter infection, fluorescence. Potency, µM (series often up to 36.5 µM), without a hit: at the highest dose activity change, negative = inhibition, most hits filed as inhibitors. 0.63% of 310,000 active. AID 720579; calls by dose curve; tested in A549 cells; also: potency is read from the fitted curve at half-maximal effect; nearly all actives have a fitted effect of over 35% in size
Active calls of the source: *; i = inactive; ? = inconclusive; . = no result shown; [ ] = another dose, or the depositor's remark. Hits are enriched below; roughly 6.5% of the tested compounds scored in any of these assays. % is scaled to controls: 0 for no effect and ±100 for the full control effect.

SMILES | Lassa entry inh | Vaccinia Venus | FMDV antiviral | HCMV antiviral | MARV entry inh | Vaccinia mCherry
O=C1C(c2nnnn2-c2ccc(F)cc2)N(C2CC2)C(=O)N1c1ccccc1 (configuration not stated) | . | . | . | -5.8 | . | .
Cc1cnc(CNC(=O)c2c3n(c(C)cc2=O)-c2ccccc2SC(c2ccsc2)C3)cn1 (configuration not stated) | . | -10.4% | -15.1% | . | . | -11.7%
COc1ccccc1NC(=O)C1=C(C)Nc2nc(SCc3ccc(Cl)cc3)nn2C1c1ccccc1Cl (configuration not stated) | -8.8%[46.1 µM] | -16.7% | -19.3% | -2.5 | -5.6%[46.1 µM] | -23.0%
COc1ccccc1N1CCN(c2nc(CNC(=O)c3ccc(C)c(C)c3)nc3ccccc23)CC1 | . | 0.0% | 2.3% | . | . | i
COc1ccc(OC)c(N(CC(=O)NCc2ccccc2)S(=O)(=O)c2ccccc2)c1 | -4.4%[46.1 µM] | -0.2% | 27.5% | 4.7 | ? | -0.3%
Cn1ccc2c(-c3ccc(F)cc3F)cc3c(c21)C1CCC3O1 (configuration not stated) | 0.7%[46.1 µM] | . | . | . | . | .
CCCn1c(C(O)c2ccc(OC)c(OC)c2)nc2ccccc21 (configuration not stated) | . | . | ? | -68.7* | . | .
CC(C)c1ccc(NC(=O)Nc2nc(C(N)C3CCCCC3)cs2)cc1 (configuration not stated) | . | ? | ? | -100.5* | . | -26.7%
O=C(NCCc1c[nH]c2ccccc12)O[C@H]1CC[C@@]23CCCN2C(=O)CCC[C@H]3[C@H]1Cc1ccccc1 | . | . | . | 15.6 | . | .
COc1cccc(/C=N/Nc2ncnc3scc(-c4ccccc4)c23)c1O | 5.17µM* | ? | -1.7% | -100.3* | 1.41µM* | 2µM*
Cc1ccc2sc(N(CCCN(C)C)C(=O)c3ccc(S(=O)(=O)N(C)C4CCCCC4)cc3)nc2c1C | 12.6µM* | ? | -4.4% | -35.0 | ? | ?
C=CCOc1ccccc1CN(C(=O)CCl)c1ccc2c(c1)OCO2 | -18.8% | -13.2% | ? | -99.0* | ? | i
c1ccc(CC2CCN(C3=Nc4cccc5cccc3c45)CC2)cc1 | -10.0% | -28.1% | ? | . | 16.4µM* | -13.1%
CCC(=O)Nc1nc2ccccc2n1Cc1ccccc1 | ? | . | 0.0% | -91.7* | ? | .
COc1ccc(Nc2nc(N)nc(CCl)n2)cc1 | . | . | 45.3% | -97.5* | . | .
CC(C)c1ccc(NC(=O)Nc2nc(C(N)c3ccccc3Cl)cs2)cc1 (configuration not stated) | . | -24.2% | ? | -70.1* | . | -1.4%
CSCSC1=C(C#N)C(c2ccc(Cl)cc2)C(C(C)=O)=C(C)N1 (configuration not stated) | . | . | . | . | 1.1% | .
CCn1c(C(=O)NCc2ccc(OC(C)C)cc2)cc2oc3ccccc3c21 | . | 5.7% | -14.8% | -79.0* | ? | -9.3%
COC(=O)c1ccccc1NC(=O)CSc1nncn1C | 11.6%[46.1 µM] | -6.2% | -11.4% | 33.2 | 3.4%[46.1 µM] | -2.6%
COc1ccc(S(=O)(=O)N2c3ccccc3OCC2C)cc1 (configuration not stated) | ? | -21.9% | -18.2% | -66.2* | -19.0%[46.1 µM] | ?
O=C(Nc1ncc([N+](=O)[O-])s1)c1ccc2c(c1)OCO2 | ? | -10.1% | 3.16µM* | -92.9* | 1.58µM* | -22.4%
NC(=O)CC(NC(=O)c1ccccc1)c1ccc(NC2CCCCC2)c([N+](=O)[O-])c1 (configuration not stated) | . | -26.5% | -11.0% | -27.2 | . | -11.4%
O=C(Nc1ccc2c3c(cccc13)CC2)c1cccc([N+](=O)[O-])c1 | -12.9% | -6.4% | -15.6% | -60.8* | ? | -18.0%
CC(C)(C)OC(=O)[C@H](Cc1ccccc1)NC(=O)c1[nH]cnc1C(=O)Nc1ccc(Cl)cc1 | . | ? | ? | -37.8 | . | ?
C=C1C(=O)OC2CC(C)C3C=CC(=O)C3(C)C(O)C12 (configuration not stated) | 1.26µM* | 6.31µM* | 8.91µM* | . | 0.631µM* | ?
SMILES | Lassa entry inh | Vaccinia Venus | FMDV antiviral | HCMV antiviral | MARV entry inh | Vaccinia mCherry
CCOc1ccc(N(CC(=O)NC2CCCC2)S(=O)(=O)c2ccccc2)cc1 | 3.9% | -8.5% | -7.4% | -64.0* | -12.4%[46.1 µM] | -15.2%
COc1cc2nc(N(C)C)c(CNCc3nonc3C)cc2c(OC)c1OC | . | 6.8% | -2.9% | . | . | -4.6%
Cc1cccc(C)c1NC(=O)COC(=O)CCc1ccc(S(=O)(=O)N2CCCCC2)cc1 | -7.7% | 2.8% | 4.7% | 1.4 | 10.5% | i
N#Cc1c(Nc2ccccc2Cl)s[nH]c1=O | -14.4%[46.1 µM] | -4.7% | -18.4% | -86.5* | 4.6%[46.1 µM] | -8.0%
Cc1cc(C)c(OCC(=O)N(Cc2ccc(N(C)C)cc2)CC2CCCO2)c(C)c1 (configuration not stated) | ? | -20.6% | 5.0% | -19.4 | -20.2%[46.1 µM] | -14.6%
COc1ccc(Br)cc1CN1CCN(Cc2c[nH]c3ccccc23)CC1 | ? | ? | -26.6% | -99.9* | ? | ?
CCN(CC)CCOC(=O)c1ccc(N/C=C(/C#N)c2nc(-c3ccc(OC)cc3)cs2)cc1 | 18.2% | -5.0% | -6.4% | -77.2* | 3.98µM* | i
